These results are taken from PubChem BioAssay AID687014 (The Scripps Research Institute Molecular Screening Center, 2013).

Among all 370,000 compounds or so, about 6,800 (1.8%) were called active.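 Rule for the calls: active = activation above a cutoff set at the mean of all screened compounds plus 3 SD (cut at about 10% in these data); inactive = the rest.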 The list comes from a sample in which actives are over-represented; it also holds similar structures and randomly drawn compounds.

This test relates to Nuclear hormone receptor DAF-12 (Heterodera glycines), GAL4 fusion. In words: hgDAF-12 GAL4 fusion reporter activation – cell-based, luminescence, HEK293, UAS-luciferase, primary screen (AID 687014).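 Note: 0% = DMSO wells and 100% = sodium butyrate wells.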 Particulars: HEK293 GAL4-hgDAF12 UAS-luciferase reporter, agonist luminescence; at 6.8 µM; active compounds read high. In general terms: Reporter assays use an easily measured gene product as a stand-in for the process of interest.
As to `c1ccc2sc(C3CCCNC3)nc2c1` (stereo not given), the activation was 11.6% (active).
Regarding `CC[N+](CC)(CC)CCCCCCCCCC[N+](CC)(CC)CC`, the activation is 0.44% (inactive).
The result for `CC(C)(C)c1ccc(OC(=O)N2CCCCC2)cc1` reads 14.4% (active).
With `Brc1ccc2c(c1)CNCc1cnnn1-2`, the activation is 0.9% (inactive).
To `Clc1ccc([C@@H]2CC3CCC2N3)cn1` (stereo not given in full) belongs 1.87% (inactive); to `O=C(Nc1cccc(OC(=O)N2CCCCC2)c1)N1CCOCC1`, -0.57% (inactive).
Consider `O=c1[nH]c(=O)n(CCc2ccccc2)c(O)c1/C=N/N1CCOCC1`, for which the activation is 0.56% (inactive).
On to `NC(=O)Nc1cccc(C(F)(F)F)c1`, for which the activation was 1.53% (inactive).
With `O=C(N/N=C/c1c(O)n(C2CC2)c(=S)[nH]c1=O)c1ccccc1`, the activation was 11.8% (active).
To `O=c1[nH]c(=O)n(Cc2ccccc2)c(O)c1/C=N/Nc1c(F)c(F)c(F)c(F)c1F` belongs -0.57% (inactive); to `CN1CCN(C(=O)COc2ccc(C(C)(C)C)cc2Br)CC1`, 1.63% (inactive); to `O=c1[nH]c(=S)n(C2CC2)c(O)c1/C=N/N1CCOCC1`, -1.58% (inactive).
For `Cc1cc(C)c2c(c1)NP(=S)(c1ccccc1)N2` (stereo not given), the activation was 13.1% (active).
To `O=S(=O)(c1ccccc1)N1CCC2CCNC2C1` (stereo not given) belongs 1.08% (inactive); to `CCC(C)NC1(c2ccccc2)CCCCC1` (stereo not given), 1.32% (inactive).
As for `CO[C@H]([C@H](C)/C=C/N(C)C=O)[C@@H](C)C(=O)CC[C@H](C)[C@H](O)[C@H](C)[C@H]1OC(=O)/C=C/C(C)=C/[C@H](O)[C@H](OC)C[C@@H]2C=CC[C@@H](C[C@H](OC)[C@@]3(CO3)[C@@H](OC)C[C@@H](OC)[C@@H]1C)O2`, the activation was -9.43% (inactive).
The result for `COc1cc(OC)cc(C(=O)NCCN2CCC3(CC2)C(=O)NCN3c2ccccc2)c1` reads -1.03% (inactive); that for `CCCC[N+]1(C)C2CC(OC(=O)C(CO)c3ccccc3)CC1C1OC12` (stereo not given), -2.54% (inactive); that for `COc1cc(C(c2c(O)c3ccccc3oc2=O)c2c(C)n(C)n(-c3ccccc3)c2=O)ccc1O` (stereo not given), 2.01% (inactive).
The result for `COc1ccc2c(c1)NP(=S)(c1ccccc1)N2` (stereo not given) reads 23.2% (active).
`CCN(CC)C(=O)[C@@H]1C=C2c3cccc4[nH]c(Br)c(c34)C[C@H]2N(C)C1`: the activation is -1.1% (inactive).
To `Cc1cc(N2CCNC[C@@H]2C)ccc1N1CC[C@H](O)C1` belongs 0.8% (inactive).
As to `c1ccc2sc(N3CCNCC3)nc2c1`, the activation is 5.89% (inactive).
The result for `Cc1ccccc1CCC[C@@H](CC1CCCCC1)CN(C)C(=O)Oc1ccccc1` reads 0.88% (inactive); that for `O=C(N/N=C/c1c(O)n(C2CC2)c(=S)[nH]c1=O)c1ccccc1Cl`, 2.67% (inactive); that for `CS(=O)(=O)N1CCC2CCNC2C1` (stereo not given), -2.06% (inactive).
The result for `COP(=O)(Sc1ccccc1)C(Cc1ccccc1)NC(=O)OCc1ccccc1` (stereo not given) reads 1.8% (inactive); that for `O=C(N/N=C/c1c(O)n(Cc2ccccc2)c(=O)[nH]c1=O)c1ccccc1`, 16% (active); that for `COc1ccc2c(c1)[C@@]13CCCCC1[C@@H](C2)NCC3` (stereo not given in full), 4.73% (inactive).
Take `CN(C)CC1CCCCC1=O` (stereo not given): the activation is 1.62% (inactive).
